This note sets out measurements from PubChem BioAssay (NCI).

Test [1] can be described thus: NCI Yeast Anticancer Drug Screen. Data for the rad50 strain (AID 155).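 Also: 0% = growth of vehicle-only cultures of the same strain.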 Conditions: S. cerevisiae rad50 strain growth inhibition; at 50.0 µM; hits give high values. The method, boiled down:
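A DNA repair-deficient yeast mutant serves as the test organism; compound-induced growth inhibition is calculated against vehicle-treated cells.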

A short description of test [2]: NCI Yeast Anticancer Drug Screen. Data for the mec2-1 strain (AID 157). Conditions: S. cerevisiae mec2-1 strain, at 50.0 µM, hits give high values. The method, boiled down:
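Test agents were screened against the mec2-1 yeast strain, with defined DNA repair or cell cycle alteration. Growth was scored as inhibition against vehicle-only controls.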

Test [3] can be described thus: NCI Yeast Anticancer Drug Screen. Data for the sgs1 mgt1 strain (AID 161).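 Also: 0% = growth of cultures given vehicle only.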 To be noted: S. cerevisiae sgs1 mgt1 strain, at 50.0 µM, hits give high values. The method, boiled down:
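Read-out: growth inhibition vs vehicle controls. Cells: mutant yeast strain deficient in DNA damage repair.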

Test [4] is described as follows: NCI Yeast Anticancer Drug Screen. Data for the cln2 rad14 strain (AID 165).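 Also: 0% = growth equal to vehicle treated cultures.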 Conditions: S. cerevisiae cln2 rad14 strain, at 50.0 µM, hits give high values. The method, boiled down:
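Growth of compound-exposed yeast (cln2 rad14 genotype) measured and expressed as inhibition relative to vehicle.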

A short description of test [5]: NCI Yeast Anticancer Drug Screen. Data for the bub3 strain (AID 167). Conditions: S. cerevisiae bub3 mutant strain, at 50.0 µM, hits give high values. The method, boiled down:
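Inhibition values come from growth of compound-treated mutant yeast normalised to vehicle-treated controls.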

Test [6] is described as follows: NCI Yeast Anticancer Drug Screen. Data for the mlh1 rad18 strain (AID 175). To be noted: S. cerevisiae mlh1 rad18 strain growth inhibition; at 50.0 µM; hits give high values. The method, boiled down: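 In this whole-cell yeast screen, a strain with altered DNA damage repair is challenged with compound, and its growth is measured against matched vehicle-treated controls.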

This is part of a sample that, as a whole, favours compounds with a hit. Of some 79,000 tested, about 15% had one in any assay. Values without a mark were called inactive. The source made the active and inactive calls. Rule as the data show it: active = growth inhibition above about 70%; inactive = the rest.

For `C=CC(O)C(C)C` (stereo not given), the growth inhibition in test [1] is 10.7%; in test [2], -8.35%; in test [3], -2.55%; in test [4], -2.95%; in test [5] it was -1.55%; in test [6], 3.1%.

With `O=C(Oc1ccc(-c2ccccc2)cc1)c1cccc([N+](=O)[O-])c1`, the growth inhibition is -10.1% in test [1]; -4.5% in test [2]; 7.1% in test [3]; -11.4% in test [4]; 27.5% in test [5]; 0.2% in test [6].

As to `Clc1ccc(-c2nnc(-c3ccc4ccccc4c3)o2)cc1Cl`, the growth inhibition in test [1] was 3.25%; in test [2], -28.9%; in test [3] it was 7.15%; in test [4], 11.8%; in test [5], -14.9%; in test [6], -6.2%.

Regarding `Cc1c([N+](=O)[O-])cc(C(C)(C)C)c(OC(=O)C(C)(C)C)c1[N+](=O)[O-]`, the growth inhibition is 53.4% in test [1]; 44.9% in test [2]; 59.8% in test [3]; 41.5% in test [4]; 92.4% (active) in test [5]; 54.3% in test [6].

For the molecule `O=C(N/C(=C/c1ccccc1)C(=O)N1CCN(C(=O)/C(=C\c2ccccc2)NC(=O)c2ccccc2)CC1)c1ccccc1`, the growth inhibition in test [1] is 0.9%; in test [2], -0.45%; in test [3], -8.05%; in test [4], -5.7%; in test [5], -6.8%; in test [6], -2.95%.

With `c1cnc2ncncc2n1`, the growth inhibition is -2.6% in test [1]; 32.4% in test [2]; -8.55% in test [3]; 28.8% in test [4]; 14.4% in test [5]; 12.5% in test [6].

As for `COc1ccc(/C=C2\NC(=S)N(/C=C3\C(=O)Oc4ccccc4C3=O)C2=O)cc1OC`, the growth inhibition is -5.85% in test [1]; -17.6% in test [2]; 13.1% in test [3]; -7.85% in test [4]; -13.8% in test [5]; 6.4% in test [6].

On to `CC1CCC(C(C)C)C(OS(=O)(=O)c2ccccc2)C1` (stereo not given), for which the growth inhibition in test [1] was 0.1%; in test [2], -26.7%; in test [3] it was -10.4%; in test [4] it was 17.3%; in test [5], 11.6%; in test [6], 1.8%.

Regarding `CCCOC(=O)CCBr`, the growth inhibition in test [1] is -2.55%; in test [2], 10.1%; in test [3], -13.9%; in test [4], -57%; in test [5], -22.9%; in test [6] it was -8.1%.

With `COS(=O)(=O)C=C(c1ccccc1)c1ccccc1`, the growth inhibition in test [1] is 12.8%; in test [2] it was -27.1%; in test [3], 15.7%; in test [4] it was -24.5%; in test [5], 6.4%; in test [6] it was -1.95%.

Take `CN(C)N=Nc1ccc(C(=O)N/N=C/c2ccc([N+](=O)[O-])cc2)cc1`: the growth inhibition in test [1] was -0.95%; in test [2], 40.5%; in test [3], 4.75%; in test [4], -5.75%; in test [5] it was 23.9%; in test [6], 17.9%.

In the case of `COc1ccc2cc1Oc1ccc(cc1)CC1c3c(cc(OC)c4c3Oc3cc5c(cc3O4)CCNC5C2)CCN1C` (stereo not given), the growth inhibition was -15.9% in test [1]; -31.6% in test [2]; -12.2% in test [3]; -1.1% in test [4]; -38.8% in test [5]; -25.1% in test [6].

Regarding `O=c1c2c(ccc3ccccc32)oc2ccc3ccccc3c12`, the growth inhibition in test [1] was 15%; in test [2] it was 1.45%; in test [3], -5.45%; in test [4] it was -45.1%; in test [5] it was -7.65%; in test [6], 16.4%.

Regarding `O=C(Nc1ccccc1SC(/C=C/NNC1=NC(c2ccccc2)C(c2ccccc2)=NN1)c1ccccc1)c1ccc(Cl)cc1Cl` (stereo not given), the growth inhibition was -35% in test [1]; -7.7% in test [2]; -22.8% in test [3]; 24.8% in test [4]; 0.15% in test [5]; -13.4% in test [6].

Take `Cc1ccc(NC(=O)COc2cc(Cl)c(Cl)cc2Cl)cc1[N+](=O)[O-]`: the growth inhibition in test [1] was -8.55%; in test [2] it was -9.1%; in test [3], -6.6%; in test [4] it was 10.2%; in test [5], 0.1%; in test [6], 0.4%.

As for `CN=C1C=C(/N=C2/C=C(N/C(=C\C#N)C(C)(C)O)OC2(C)C)OC1(C)C`, the growth inhibition in test [1] is -10.6%; in test [2], -5.3%; in test [3], 13.6%; in test [4], 7.1%; in test [5] it was 23.9%; in test [6], 28.6%.

`O=C1c2ccccc2-c2nnc(-c3ccc(Cl)cc3)cc21`: the growth inhibition in test [1] is -29.1%; in test [2] it was -14.2%; in test [3], -18.2%; in test [4], -16.9%; in test [5], -24.2%; in test [6], -18.3%.

On to `Cc1ccc(NC(=S)N2CCCCC2)cc1C`, for which the growth inhibition is -1.9% in test [1]; 13.2% in test [2]; 19.3% in test [3]; -19.2% in test [4]; 25.4% in test [5]; 15.4% in test [6].

For `CCOC(=O)/C=C/C(=O)NN`, the growth inhibition in test [1] was 11.4%; in test [2] it was -6.35%; in test [3] it was 2.6%; in test [4], -26%; in test [5], 0.4%; in test [6] it was 5.6%.

For the molecule `C/C=C/C(=O)OCCC[N+](C)(C)C`, the growth inhibition in test [1] was 8.8%; in test [2], 12.3%; in test [3], 2.8%; in test [4], -0.95%; in test [5], 13.9%; in test [6], -23.8%.
